# Laboratory results reported in PubChem BioAssay AID641 (Vanderbilt High Throughput Screening Facility, 2007).
# The campaign covered roughly 58,000 compounds. About 3,400 (5.9%) were called active. Many of the other results were omitted from the sample, so actives are more common in it than they were. A number with no mark means an inactive call.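 How the source made its calls: active means luminescence count or its row- and column-corrected plate score outside the 99.7% band of the plate's sample wells, on either side; inactive means the rest.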
# Biological target: D(1A) dopamine receptor (Homo sapiens) (UniProt P21728)
# Sequence (P21728 whole entry, looked up): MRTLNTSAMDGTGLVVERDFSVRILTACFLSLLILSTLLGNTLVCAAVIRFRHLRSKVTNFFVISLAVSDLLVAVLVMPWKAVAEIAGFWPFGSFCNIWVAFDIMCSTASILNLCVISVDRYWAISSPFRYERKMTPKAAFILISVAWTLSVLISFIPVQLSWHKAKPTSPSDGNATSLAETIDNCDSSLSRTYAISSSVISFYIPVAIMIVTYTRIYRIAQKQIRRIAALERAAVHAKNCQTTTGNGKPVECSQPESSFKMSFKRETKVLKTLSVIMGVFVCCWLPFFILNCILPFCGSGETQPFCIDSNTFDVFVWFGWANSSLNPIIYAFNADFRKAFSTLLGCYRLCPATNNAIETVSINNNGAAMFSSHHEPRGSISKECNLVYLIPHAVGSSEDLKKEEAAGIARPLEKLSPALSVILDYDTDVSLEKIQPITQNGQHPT
# Test: D1 CRE-luciferase signal change, two-sided – cell-based, HEK293 D1, dopamine EC30, D1 allosteric modulator project, primary screen (AID 641)
# Conditions: dopamine EC30 potentiation, at 10 µM, actives deviate in either direction
row,Compound,B-score
1,Cc1ccc2c(c1)NCC(C(=O)NC1CCC(C)CC1)O2 (stereo not given),0.396
2,O=C(O)c1cc(S(=O)(=O)N2CCCCCC2)c(Cl)cc1Cl,-0.949
3,CCCCSc1nc2c(c(=O)n1CC)SC(C)C2 (stereo not given),9.06 (active)
4,COc1ccc(CCNc2ncnc3nc[nH]c23)cc1OC,12.7 (active)
5,CCOC(=O)NC(C(F)(F)F)(C(F)(F)F)P(=O)(c1ccccc1)c1ccccc1,-0.00139
6,CCSc1ncnc2c(C#N)c3n(c12)CCCCC3,13.8 (active)
7,C1=C(CCNc2ncnc3c2cnn3-c2ccccc2)CCCC1,-1.37
8,CCCc1nc(SCC(=O)Nc2ccccc2OC)c2c(=O)n(C)c(=O)n(C)c2n1,1.18
9,CC(=O)Nc1cccc(Oc2cc(C#N)c(C#N)cc2N2CCOCC2)c1,10.6 (active)
10,Cc1noc(NS(=O)(=O)c2ccc(NC(=O)C34CCC(CC3)C4)cc2)c1C,-0.488
11,COc1ccc(C2N=C(N)N=C(N)N2c2ccccc2)cc1OC (stereo not given),-3.55 (active)
12,CCC1CCCCN1C(=O)Nc1cccc(NC(=O)N2CCCCC2CC)c1 (stereo not given),0.11
13,C/C(=C\C(=O)c1cccnc1)Nc1ccc(C)c(C)c1,0.381
14,CCOC(=O)C1CCCN(C(=O)c2sc3nc(C)nc(N4CCOCC4)c3c2C)C1 (stereo not given),-3.4 (active)
15,CCCN1CCN(CCCNC(=O)CN2C(=O)COc3ccccc32)CC1,-0.525
16,Cc1nnc2sc(-c3ccco3)nn12,0.854
17,O=c1c2ccccc2oc2nc3n(c(=O)c12)CCCS3,0.013
18,C#CCN1C(=O)C(O)(CC(=O)c2cc(OC)ccc2OC)c2ccccc21 (stereo not given),0.733
19,Cc1ccc2nc(NCCCNC(=O)c3cnccn3)c(C#N)cc2c1,0.787
20,Cc1cc(C)c(S(=O)(=O)NCCCN2CCOCC2)cc1Br,0.0527
21,CC1C(c2ccccc2)=[N+]([O-])C2(CCCC2)N1O (stereo not given),0.0193
22,COc1ccc(OC)c(-n2cc3c(=O)n(C)c(=O)n(C)c3c2)c1,1.9
23,CCOC(=O)C1CCN(C(=O)Nc2ccc(Cl)cc2)CC1,-0.339
24,Cc1ccc(SCc2cc(=O)[nH]c(N3CCCCC3)n2)cc1,1.14
25,COc1ccc(N=Cc2c(O)[nH]c3ccccc23)cc1OC,-2.18 (active)

row,Compound,B-score
1,COC(=O)c1sc(NC(=O)c2csc3c2CCCC3)nc1C,0.102
2,CCc1c(O)nc(SCC(=O)N2CCCCC2)n(-c2ccccc2C)c1=O,0.0102
3,COc1ccc(N2C(=O)C3CCCN3C2c2cc(OC)c(OC)cc2OC)cc1 (stereo not given),0.17
4,CCc1nnc(NC(=O)CSc2nnc(-c3ccncc3)n2Cc2ccccc2)s1,-0.0482
5,CCCN1C(=O)C(NC(C)=O)c2cc(OC)ccc21 (stereo not given),0.478
6,CCn1ncc(C2=NOC(C(=O)N3CCN(c4ccccc4)CC3)C2)c1C (stereo not given),-0.447
7,CCC1(C)Cc2c(sc3nc4n(c(=O)c23)CCCS4)CO1 (stereo not given),2.42 (active)
8,COc1ccc(C2SCCN2S(=O)(=O)c2ccccc2)cc1OC (stereo not given),0.2
9,O=C(CSc1nnc(-c2cccs2)n1-c1ccccc1)NCc1ccco1,0.124
10,COc1cc2[nH]c(=O)n(CCC(=O)NC3CCN(Cc4ccccc4)CC3)c(=O)c2cc1OC,-0.633
11,CCOC(=O)C1=C(C)NC(C)=C(C(=O)OCC)C1c1ccccn1,-0.891
12,O=C(Cn1[nH]c(=O)c2ccccc2c1=O)Nc1cccc(-c2nnc3n2CCCCC3)c1,0.394
13,CCCN(CCC)C(=O)C1c2ccccc2Oc2ccccc21,0.123
14,COc1ccc(OC)c2[nH]c(=O)c(CCNC(=O)C(C)(C)C)cc12,-0.197
15,CC(=O)Nc1ccc(S(=O)(=O)N2CCSCC2)cc1,-0.0119
16,CCOC(=O)/C=c1\s/c(=C\c2ccccc2OC)c(=O)n1CC(=O)N1CCOCC1,4.29 (active)
17,CCS(=O)(=O)NCCc1ccc(OC)c(OC)c1,0.864
18,CCCC(=O)C1=C(N(C)c2ccccc2)CC(C)(C)C(C(=O)OC)C1=O (stereo not given),0.78
19,CCCCCC(=O)Nc1ccc2oc(-c3ccncc3)nc2c1,-0.0351
20,CCOC(=O)N1CCN(Cc2nc3c(c(=O)n(C)c(=O)n3C)n2Cc2ccccc2)CC1,-0.0843
21,O=C(Nc1cccnc1)c1noc2c1CCCCC2,-2.9 (active)
22,COc1ccc(Br)cc1S(=O)(=O)N1CCN=C1C,-0.0562
23,C=CCc1cccc2cc(C(=O)N3CCN(C(=O)OCC)CC3)c(=O)oc12,-0.147
24,Cn1nc(-c2ccc(Cl)cc2)c2cc(C(=O)NCc3ccco3)sc21,-0.605
25,CS(=O)(=O)N(CC(=O)N1CCOCC1)c1ccc2c3c(cccc13)CC2,1.66

row,Compound,B-score
1,CC(=O)NC(C)c1nc2ccccc2n1Cc1ccccc1F (stereo not given),0.517
2,O=C(CN1CCOCC1)Nc1cc(Cl)ccc1Cl,-0.306
3,CN1CCN(Cc2c(O)ccc3c2oc(=O)c2ccccc23)CC1,-0.323
4,COCCNC(=O)c1snc2ccc(Cl)cc12,0.741
5,Clc1ccc(Cn2ncc3c(NCc4cccnc4)ncnc32)cc1,-2.9 (active)
6,O=C(Nc1nc2cc3c(cc2s1)OCCO3)c1cccc(S(=O)(=O)N2CCOCC2)c1,-0.542
7,COc1ccccc1NC1=NC(c2ccc(Cl)cc2)N=C(N)N1 (stereo not given),-3.3
8,COc1cccc(NC(=O)C2CCCN2C(=O)OCc2ccccc2)c1 (stereo not given),0.12
9,CCCS(=O)(=O)N1CCC(C(=O)NCCc2ccc(OC)c(OC)c2)CC1,1.44 (active)
10,CCCc1nc2ccccc2c(C(=O)OCc2nnc(-c3cc(OC)c(OC)c(OC)c3)o2)c1CC,2.19
11,CCC(=O)N1CCc2cc(S(=O)(=O)NC(C(=O)N3CCc4ccccc4C3)C(C)C)ccc21 (stereo not given),1.68
12,COc1ccc(N(CC(=O)NC2CCCCCCC2)S(=O)(=O)c2c(C)nn(C)c2C)cc1,-0.289
13,CCn1nc(C(=O)OCC(=O)N2c3ccccc3CC2C)c2ccccc2c1=O (stereo not given),4.38 (active)
14,O=C(C1CCCO1)N(Cc1ccccc1)c1ccccc1 (stereo not given),0.947
15,Cc1ccc(C)n1C(Cc1ccccc1)C(=O)O (stereo not given),1.32
16,CCOc1ccc(C(=O)N(Cc2ccc(N(C)C)cc2)C2CCS(=O)(=O)C2)cc1 (stereo not given),0.116
17,CCOC(=O)c1[nH]c2ccc(OC)cc2c1NC(=O)N1CCOCC1,1.26
18,COc1cc(N=Cc2c(O)[nH]c3ccccc23)cc(OC)c1OC,-1.15
19,O=C(CCCn1c(=O)[nH]c2cc(Cl)ccc2c1=O)NCCN1CCN(c2ccccc2)CC1,-3.76 (active)
20,C=CCSc1nc2ccccc2[nH]1,-0.468
21,O=C(COc1ccc2c3c(c(=O)oc2c1)CCC3)NC1CCCCC1,-1.02
22,COc1ccc(C(=O)Cn2nnc(-c3ccc(N4CCOCC4)cc3)n2)cc1OC,0.758
23,Cc1nnc(SCC(=O)NCc2ccccc2)s1,0.474
24,COc1ccc(N2CCN(CCNC(=O)CCN3C(=O)COc4ccccc43)CC2)cc1,-0.0397
25,CCC1C(C#N)=C(SC)NC2=C1C(=O)CC(C)(C)C2 (stereo not given),-0.282

row,Compound,B-score
1,C/C(=C\C(=O)c1ccccc1)Nc1cccc(O)c1,4.14 (active)
2,Cc1nc(Nc2ccc3c(c2)OCCO3)c2nnn(Cc3ccccc3Cl)c2n1,-2.58
3,CC(=O)NC(C)(C)C1CC=C(C)/C(=N\O)C1 (stereo not given),0.674
4,Cc1nc2sc(C(c3ccco3)N3CCOCC3)c(O)n2n1 (stereo not given),0.108
5,CC(C)OC(=O)CN1C(=O)c2ccccc2C1=O,0.49
6,Cc1nnc(SCC(=O)NCCOc2ccc(Cl)cc2)n1-c1ccccc1,0.122
7,O=C(NC1CCCCC1)C1CCCN(S(=O)(=O)c2cccs2)C1 (stereo not given),0.0829
8,Cc1cc(N2CCN(Cc3ccc4c(c3)OCO4)CC2)n2ncnc2n1,0.443
9,Cc1ccc(S(=O)(=O)N(C)CC(=O)N2CCc3ccccc32)cc1,1.86
10,Cc1ccc2nc3n(c(=O)c2c1)CCC3,-0.684
11,OC(COc1ccccc1)Cn1cc(Br)cn1 (stereo not given),-0.000319
12,CC1OC2C(OC1C)N(S(C)(=O)=O)CCN2S(C)(=O)=O (stereo not given),-0.145
13,O=C(CSc1nc(-c2ccco2)cc(C(F)(F)F)n1)NCc1cccs1,0.0388
14,O=C(Nc1c(Cl)cccc1Cl)C1CCC1,-0.785
15,CCOC(=O)c1c(C2CC2)csc1NC(=O)CSCc1c(C)noc1C,-3.6 (active)
16,COC(=O)C1=CN(C)C=C(C(=O)OC)C1c1ccc(Cl)cc1Cl,0.625
17,CCCn1c(C(O)c2ccc(OCC)cc2)nc2ccccc21 (stereo not given),-0.886
18,Cc1sc2c(c1C)c(=O)n(-c1ccccc1)c1nncn21,0.694
19,c1ccc(COc2nsnc2N2CCOCC2)cc1,5.03 (active)
20,O=C(COC(=O)c1ccc2c(c1)OCCO2)NCc1ccccc1,0.524
21,CCOc1cc(CN2CCN(C(=O)CC(C)C)CC2)ccc1OC,0.0601
22,N#Cc1nc(N)nc(N(c2ccccc2)c2ccccc2)n1,4.55 (active)
23,O/N=C(\c1ccc2c(c1)OCCO2)C1CCCCC1,8.96 (active)
24,Cn1c(-c2ccco2)nc2cc3ccccc3cc21,-4.84 (active)
25,CCOC(=O)c1cnc2sccn2c1=O,-0.341
